Screening results (PubChem)
In the library only some 5.5% were active in any assay of this set; here they are far more common.
Coupling enz: qHTS Assay for Inhibitors of Fructose-1,6-bisphosphate Aldolase from Giardia Lamblia: Coupling assay counterscreen; coupling enzyme system counterscreen, AmpLite Red fluorescence; activity change, negative = inhibition, % at 58.2 µM, hits read low; 290,000 tested, 0.67% active; in the data active = activity change below about -30%
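Counterscreen of the coupled detection system alone, without aldolase: glyceraldehyde-3-phosphate coupling enzymes plus AmpLite Red readout. Compounds at 57.5 uM final, 10 min RT preincubation, 20 min RT reaction, fluorescence 525/598 nm.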
ELG1 repair inh: qHTS screen for small molecules that inhibit ELG1-dependent DNA repair in human embryonic kidney (HEK293T) cells expressing luciferase-tagged ELG1. HEK293T ELG1-luciferase reporter, luminescence, 16 h; DNA damage induced by 5-fluorouridine. Potency, µM (titrated, usually from 46.1 µM), hits mostly inhibitors. 330,000 tested, 2.3% active. AID 504467, 2011; note: nearly all actives have a fitted effect of over 55% in size
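Cells (2,000 per well) received 5-fluorouridine plus test compound or DMSO and were incubated 16 hr at 37 °C, 5% CO2. Luciferase activity was read by luminescence 30 min after ONE-Glo addition; signal suppression marked inhibition of damage-induced ELG1 function.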
Sfp inh: qHTS Assay for Inhibitors of Bacillus subtilis Sfp phosphopantetheinyl transferase (PPTase); AID 1490, 2009; 310,000 tested, 3.5% active; Potency, µM, most hits filed as inhibitors; 4'-phosphopantetheinyl transferase ffp (Bacillus subtilis), Q9F4F7; Biochemical Sfp PPTase activity, qHTS;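 note: the enzyme is Sfp with the accession as filed and its product quenches rhodamine fluorescence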
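Reaction rates are the 30-min fluorescence difference (ex 525, em 598 nm) in wells containing 15 nM Sfp, 5 uM rhodamine-CoA and 12.5 uM BHQ-2-YbbR at pH 7.6 with 10 mM MgCl2.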
Giardia killer: Small Molecules that selectively kill Giardia lamblia: qHTS; Giardia lamblia trophozoite viability; activity change, % at 7.66 µM, hits read low; 340,000 tested, 0.15% active; AID 540267, 2011; in the data active = activity change below about -80%; inconclusive = between about -30% and that limit;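 note: parasites exposed to compound for two days anaerobically before the ATP read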
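Giardia lamblia trophozoites (100 cells/well) were incubated with compounds for 48 h at 37 deg C under anaerobic conditions. Viability was read as ATP content by one-step luminescence after 15-30 min at room temperature.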
Of the large screens only hits and unclear results are named; the others gave an inactive call; ! = repeats disagree. Unless noted, calls come from the whole dose curve; as a rule, active = well fitted curve in the direction sought with a large enough effect; inconclusive = small, poorly fitted or top-dose-only effect, or another doubt; inactive = no such curve, though single readings can be large; an effect the other way counts as inactive or inconclusive.

CCN(CC)c1ccc(NC(=S)NC(=O)c2ccco2)cc1	ELG1 repair inh inconclusive, Sfp inh 35µM
O=C1CCCC(=O)C1C1c2ccccc2CCN1C(=O)CCl (stereo not given)	none
O=C(O)c1cccc(C(=O)O)n1	Coupling enz -80, Sfp inh 4µM (no result: Giardia killer)
COc1cc(C(=O)NC(=S)Nc2ccccc2[N+](=O)[O-])cc(OC)c1OC	ELG1 repair inh 6.5µM, Sfp inh 79µM
CCCCCCC1(C)NC(=O)N(C(C)C(=O)Nc2ccc(N3CCOCC3)cc2)C1=O (stereo not given)	none (no result: Coupling enz, Sfp inh)
Cc1ccc(C)c(N2CCN(C(=O)c3ccc(CS(=O)(=O)c4ccccc4C)o3)CC2)c1	ELG1 repair inh 26µM
CC1CCN(C(=O)COC(=O)C23CC4CC(CC(O)(C4)C2)C3)CC1	ELG1 repair inh inconclusive (no result: Coupling enz, Sfp inh)
O=P1(O)OP(=O)(O)OP(=O)(O)O1.[Al]	none (no result: ELG1 repair inh, Giardia killer)
O=C(CSc1ncnc2c1oc1ccccc12)NCc1ccco1	Sfp inh 28.2µM
O=C1CSC(c2ccncc2)N1Cc1ccco1 (stereo not given)	Sfp inh 56µM
Cc1cccc(OCCOCCSc2ncccn2)c1	none
Cn1c(N)c(C(=O)COC(=O)c2cc(-c3ccccc3)nc3ccccc23)c(=O)n(C)c1=O	none (no result: ELG1 repair inh, Giardia killer)
CCCN=C(C)C1=C(O)c2ccccc2C1=O	ELG1 repair inh inconclusive
O=C(c1ccc2c(c1)N(Cc1ccccc1F)C(=O)c1ccccc1S2)N1CCOCC1	Coupling enz -42
C/C(=N\NC(=O)c1cccc(N/N=C(\C)c2cc(O)ccc2O)c1)c1cc(O)ccc1O	ELG1 repair inh 16µM
COc1ccc(NS(=O)(=O)c2ccc(OCC(=O)N3CCOCC3)cc2)cc1Cl	ELG1 repair inh inconclusive (no result: Coupling enz)
Cc1cc(C(=O)Nc2cc(C)n(Cc3ccc(Cl)cc3)n2)no1	none
CC(C)C(C(=O)O)N1C(=O)/C(=C/c2cccn2C)SC1=S (stereo not given)	none
COc1ccccc1C(=O)NCCNc1nc2cc(C)cc(C)c2cc1C#N	ELG1 repair inh 9.2µM
CCN(CC)C(=O)CSc1nc2ccc(NC(=O)CSc3nnc(COc4ccccc4C)n3C)cc2s1	ELG1 repair inh 8.2µM
CCOC(=O)C1=C(CSc2nc3c(cc2C#N)CCC3)OC(N)=C(C#N)C1c1ccccc1 (stereo not given)	Sfp inh 20µM
Cc1ccc(NC(=S)Nc2ccc3[nH]c(=O)[nH]c3c2)cc1	Sfp inh inconclusive
COc1ccc(C(NC(=O)C(C)C)c2ccc3cccnc3c2O)cc1 (stereo not given)	ELG1 repair inh 2.3µM
COC(=O)c1c(C)[nH]c(O)c1C=Nc1ccc(C#N)cc1	Coupling enz -36, Sfp inh 45µM
Cc1nnc(N/N=C/c2cccc(OCc3ccc(Cl)c(Cl)c3)c2)n1N	ELG1 repair inh inconclusive, Sfp inh 71µM
CN1C(=O)C(C)(C)c2cc(S(=O)(=O)N3CCCC3C(=O)NCc3ccc(F)cc3)ccc21 (stereo not given)	none
Cc1cccc(-n2nnc(C(=O)Nc3ccc(F)cc3)c2N)c1	ELG1 repair inh inconclusive, Sfp inh inconclusive
COc1ccc(-c2c(O)c3c(OC)c4c(cc3oc2=O)OC(C)(C)C=C4)cc1	none (no result: ELG1 repair inh, Giardia killer)
COC(=O)c1c(N2C(=O)[C@H]3[C@@H](C2=O)[C@]2(C(=O)Nc4c(C)cccc42)N2CCC[C@@H]32)sc(C)c1C	ELG1 repair inh 16µM
COc1cccc(-c2cc(C(=O)Nc3cc(OC)c(OC)c(OC)c3)no2)c1	ELG1 repair inh 23µM
CC(=O)C1=C(C)NC(SCC(N)=O)=C(C#N)C1c1ccco1 (stereo not given)	Sfp inh 89µM
CCCn1c(CCNc2nc(-c3cccc(Br)c3)cs2)nc2ccccc21	none (no result: Coupling enz, ELG1 repair inh, Sfp inh)
C#CCCCO/N=C1/C[C@@H](O)[C@@H](O)[C@@H]2[C@@H]3C(=O)N(Cc4ccccc4)C(=O)[C@H]3CC[C@@H]12	none (no result: ELG1 repair inh, Giardia killer)
CC1(C)CC(=O)C(Sc2nnc(-c3ccc(O)cc3)n2CC2CCCO2)C(=O)C1 (stereo not given)	Sfp inh 44.7µM
Cc1cccc(NC(=O)c2cccc(C(=O)Nc3cccc(C)c3)n2)c1	none (no result: Coupling enz, ELG1 repair inh, Sfp inh)
C=CC[C@@H](CC(=O)N[C@@H](CO)Cc1ccccc1)C(=O)N[C@H](COC(=O)[C@@H](CC=C)CC(=O)OC(C)(C)C)Cc1c[nH]c2ccccc12	ELG1 repair inh 21µM (no result: Coupling enz, Sfp inh)
N#CC1=C(S)N(c2ccc(F)cc2)C(c2cccs2)NC1=O (stereo not given)	Sfp inh 56µM
O=C(O)c1ccccn1	Sfp inh 25µM (no result: Coupling enz)
Cc1ccc(-c2c[nH]c(=S)n2-c2ccccc2)cc1	Sfp inh 20µM
CC(C)Cn1c(N)c(C(=O)COC(=O)c2cc(-c3ccco3)nc3ccccc23)c(=O)n(C)c1=O	ELG1 repair inh inconclusive, Sfp inh 20µM!, Giardia killer inconclusive
C/C=C/c1ccc(OCC(=O)O)c(OC)c1	none
O=C(O/N=C1\CCCCC1c1ccc([N+](=O)[O-])cc1[N+](=O)[O-])c1c(F)cccc1F (stereo not given)	Coupling enz -31, Sfp inh inconclusive
O=S1(=O)c2ccc(Br)cc2N2CC[C@H](C2)N1Cc1ccc(Cl)cc1	none (no result: Coupling enz, ELG1 repair inh, Sfp inh)
CCOC(=O)C1=NN(c2ccccc2)C(=O)/C1=C\c1ccc(N(C)C)cc1	ELG1 repair inh inconclusive
COc1ccccc1-n1c(-c2cccnc2)n[nH]c1=S	Sfp inh 50µM
CS(=O)(=O)N1CCN(C(=O)c2cc(-c3ccccc3)nc3ccccc23)CC1	none
CCOc1ccc(C(c2c(O)nc(SC)[nH]c2=O)c2c(O)nc(SC)[nH]c2=O)cc1	none (no result: Coupling enz, ELG1 repair inh, Sfp inh)
CN(Cc1cccs1)C(=O)c1ccc(Cl)c(S(=O)(=O)N2CCCCCC2)c1	ELG1 repair inh 21µM (no result: Coupling enz, Sfp inh)
C[C@@H]1C(=O)CC2C(C)(C)CCC[C@]2(C)[C@@]1(O)CCc1ccoc1 (stereo not given in full)	none (no result: ELG1 repair inh, Giardia killer)
O=C(NCc1ccco1)C1c2ccccc2Oc2ccccc21	Sfp inh 40µM
O=C(CCC(=O)N1CCN(S(=O)(=O)c2ccc3ccccc3c2)CC1)NCC(F)(F)F	none
CCOC(=O)c1sc(N)c(C(N)=O)c1C	Coupling enz -33, Sfp inh 32µM
CCCCCCCCCCCCCCC[C@H](O)[C@H](N)CO	Sfp inh 71µM (no result: Coupling enz, ELG1 repair inh, Giardia killer)
Cc1ccc(/C=N/NC(=O)c2cc(-c3ccccc3)nc3ccccc23)o1	Sfp inh 50µM (no result: Coupling enz)
O=C(Nc1ccc(N2CCN(C(=O)c3ccco3)CC2)cc1)c1ccc2c(c1)OCO2	ELG1 repair inh 18µM
Cc1cccc(NC(=O)c2nc[nH]c2C(=O)NCCN(CCNC(=O)c2[nH]cnc2C(=O)Nc2cccc(C)c2)CCNC(=O)c2[nH]cnc2C(=O)Nc2cccc(C)c2)c1	none (no result: Coupling enz, Sfp inh)
COc1ccc(C(=O)Nc2ccc(N3CCOCC3)cc2)cc1S(=O)(=O)N1CCOCC1	none (no result: Coupling enz, Sfp inh)
COc1cc(SSc2cc(OC)cc([N+](=O)[O-])c2N)c(N)c([N+](=O)[O-])c1	Coupling enz -30.2, Sfp inh 2.51µM
COc1cccc(C(=O)NC(=S)Nc2ccccc2N2CCOCC2)c1	none (no result: Coupling enz)
Cc1ccc(-c2cc(C(F)(F)F)n3ncc(C(=O)N4CCCc5ccccc54)c3n2)cc1	none
